Laboratory results as given in PubChem BioAssay (Tox21).
Inconclusive results are not listed. The source made the active and inactive calls. Unless noted, the call rests on the fitted dose curve.

Experiments:
[1] = Nuclear factor erythroid 2-related factor 2/antioxidant responsive element (Nrf2/ARE) small molecule agonists: qHTS cell viability counter screen in human keratinocytes (AID 1919968; active means well fitted curve in the direction sought with a large enough effect in the repeat runs; an effect the other way counts as inactive or inconclusive; further: nearly all actives have a fitted effect of over 55% in size; further: potency means the concentration at half of the fitted maximal effect)
Summary of the method: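 Cells of the KeratinoSens line were plated at 1,500 per well and left for 5 h before compound transfer from DMSO stocks. After a 23 h incubation (37 C, 5% CO2), CellTiter-Fluor was added. Signal was taken as fluorescence intensity 1 h later.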

[2] = Nuclear factor erythroid 2-related factor 2/antioxidant responsive element (Nrf2/ARE) small molecule agonists: luciferase reporter gene qHTS assay in human keratinocytes (AID 1919969); further: nearly all actives have a fitted effect of over 35% in size
[3] = target: Gonadotropin-releasing hormone receptor (Homo sapiens) (UniProt P30968); assay: Human gonadotropin-releasing hormone receptor (GnRHR) small molecule agonists, calcium flux assay in GnRHR-HEK293 cells (AID 1920063); further: nearly all actives have a fitted effect of over 35% in size
Chain of Gonadotropin-releasing hormone receptor (Homo sapiens) (P30968 whole entry, looked up): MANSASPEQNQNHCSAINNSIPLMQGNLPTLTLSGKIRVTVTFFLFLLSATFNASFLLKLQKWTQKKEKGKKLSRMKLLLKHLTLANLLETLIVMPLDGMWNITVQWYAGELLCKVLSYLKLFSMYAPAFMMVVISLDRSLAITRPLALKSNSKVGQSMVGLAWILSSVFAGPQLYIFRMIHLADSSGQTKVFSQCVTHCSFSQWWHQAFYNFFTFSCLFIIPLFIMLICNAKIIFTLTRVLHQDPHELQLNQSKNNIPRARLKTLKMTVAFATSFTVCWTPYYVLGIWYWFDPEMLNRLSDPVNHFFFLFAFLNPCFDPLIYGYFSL
Summary of the method: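 Compounds dissolved in DMSO are pin-transferred onto dye-loaded GnRHR-HEK293 cells, which were seeded 18 h before at 37 C/5% CO2. Calcium signal is read as fluorescence intensity at 1 s intervals for 3 min.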

[4] = target: KiSS-1 receptor (Homo sapiens) (UniProt Q969F8); assay: Human kisspeptin (KISS1R) small molecule agonists, calcium flux assay in KISS1R-HEK293 cells (AID 1920064; active means well fitted curve in the direction sought with a large enough effect in the repeat runs; an effect the other way counts as inactive or inconclusive)
Chain of KiSS-1 receptor (Homo sapiens) (Q969F8 whole entry, looked up): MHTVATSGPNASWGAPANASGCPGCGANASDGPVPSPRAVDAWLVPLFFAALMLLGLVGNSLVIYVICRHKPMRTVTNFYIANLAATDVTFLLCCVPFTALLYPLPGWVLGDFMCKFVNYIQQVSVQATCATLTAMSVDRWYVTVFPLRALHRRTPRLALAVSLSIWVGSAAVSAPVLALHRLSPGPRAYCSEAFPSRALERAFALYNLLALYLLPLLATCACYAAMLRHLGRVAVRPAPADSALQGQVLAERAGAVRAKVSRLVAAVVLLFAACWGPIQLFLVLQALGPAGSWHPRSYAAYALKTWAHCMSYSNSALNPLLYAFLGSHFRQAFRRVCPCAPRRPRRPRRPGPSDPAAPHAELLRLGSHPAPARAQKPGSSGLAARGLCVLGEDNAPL
Summary of the method: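 Cell line: HEK293, stable human KISS1R. Dye loading 1 h at 37 C after 18 h culture. Read: kinetic fluorescence, 480/540 nm, 3 min at 1 s intervals.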

[5] = G protein-coupled receptor (GPCR) small molecule agonists, calcium flux assay: HEK293 wild type cell line counter screen (AID 1920065)
Summary of the method: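 Tox21 10K compounds, 15 concentrations each in triplicate, pin-transferred in DMSO onto dye-loaded cells; kinetic read at 480/540 nm for 3 min, 1 s intervals.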

[6] = p53 small molecule agonists, cell-based qHTS assay with human liver microsomes: qHTS cell viability counter screen (AID 1963579); further: nearly all actives have a fitted effect of over 45% in size; further: potency means the concentration at half of the fitted maximal effect
Summary of the method: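 In this multiplexed counter screen, the reporter plates were subsequently treated with CellTiter-Glo so that cell viability, reflected by luminescence, could be recorded for p53RE-bla cells dosed 16 h with compounds under microsomal activation (HLM and NADPH).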

[7] = p53 small molecule agonists, cell-based qHTS assay with rat liver microsomes: qHTS cell viability counter screen (AID 1963580); further: nearly all actives have a fitted effect of over 45% in size
Summary of the method: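 Counter screen for cytotoxicity under metabolic activation: rat liver microsomes and NADPH, 0.5 mg/mL final each, added with compounds to p53RE-bla HCT-116 cells; 16 h at 37 C, then ATP luminescence read.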

[8] = target: 5-hydroxytryptamine receptor 2A (Homo sapiens) (UniProt P28223); assay: 5-hydroxytryptamine receptor 2A (HTR2A) small molecule antagonists, cell-based qHTS assay (AID 1963586); further: nearly all actives have a fitted effect of over 45% in size
Chain of 5-hydroxytryptamine receptor 2A (Homo sapiens) (P28223 whole entry, looked up): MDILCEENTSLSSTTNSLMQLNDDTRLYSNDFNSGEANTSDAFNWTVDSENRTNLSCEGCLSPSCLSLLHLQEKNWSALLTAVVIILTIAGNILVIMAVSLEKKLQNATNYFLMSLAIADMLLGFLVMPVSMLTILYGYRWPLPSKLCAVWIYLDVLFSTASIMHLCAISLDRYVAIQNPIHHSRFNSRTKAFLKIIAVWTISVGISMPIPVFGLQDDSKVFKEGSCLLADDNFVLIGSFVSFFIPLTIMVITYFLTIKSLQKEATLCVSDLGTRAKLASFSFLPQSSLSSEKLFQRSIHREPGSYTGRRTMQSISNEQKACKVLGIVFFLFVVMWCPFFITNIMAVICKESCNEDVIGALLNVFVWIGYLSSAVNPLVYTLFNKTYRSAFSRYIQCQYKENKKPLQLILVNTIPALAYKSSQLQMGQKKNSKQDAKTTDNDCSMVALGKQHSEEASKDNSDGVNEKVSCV
Summary of the method: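 CHO cells stably expressing human HTR2A were plated for 18 h at 37 C, then loaded with calcium dye for 1 h. Compounds were preincubated 5 min at room temperature before DOI (4 nM solution) was added. Kinetic fluorescence was read for 3 min.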

[9] = target: 5-hydroxytryptamine receptor 2A (Homo sapiens) (UniProt P28223); assay: 5-hydroxytryptamine receptor 2A (HTR2A) small molecule agonists, cell-based qHTS assay (AID 1963587); further: nearly all actives have a fitted effect of over 30% in size
Summary of the method: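 HTR2A-CHO cells, plated 18 h at 37 C/5% CO2, dye-loaded 1 h at 37 C; compounds in DMSO added by pin tool (agonist mode). Intracellular calcium flux read as kinetic fluorescence on FDSS over 2 min at 1 s intervals.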

[10] = target: Muscarinic acetylcholine receptor M1 (Homo sapiens) (UniProt P11229); assay: Cholinergic receptor muscarinic 1 (CHRM1) small molecule antagonists, cell-based qHTS assay (AID 1963588); further: nearly all actives have a fitted effect of over 40% in size; further: potency means the concentration at half of the fitted maximal effect
Chain of Muscarinic acetylcholine receptor M1 (Homo sapiens) (P11229 whole entry, looked up): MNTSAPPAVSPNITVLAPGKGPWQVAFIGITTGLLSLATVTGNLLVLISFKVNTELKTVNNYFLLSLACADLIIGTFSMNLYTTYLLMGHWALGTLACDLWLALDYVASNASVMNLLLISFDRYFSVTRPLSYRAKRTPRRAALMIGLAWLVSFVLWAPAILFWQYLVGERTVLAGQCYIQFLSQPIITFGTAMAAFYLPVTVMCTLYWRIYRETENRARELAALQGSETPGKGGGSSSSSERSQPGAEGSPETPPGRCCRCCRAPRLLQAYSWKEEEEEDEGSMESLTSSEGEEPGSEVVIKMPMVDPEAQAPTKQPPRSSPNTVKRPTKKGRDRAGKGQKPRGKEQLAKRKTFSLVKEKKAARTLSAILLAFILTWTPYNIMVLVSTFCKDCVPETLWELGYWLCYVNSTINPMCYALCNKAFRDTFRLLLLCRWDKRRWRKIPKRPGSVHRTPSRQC
Summary of the method: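 Compounds were tested at 15 concentrations in three independent runs. Dye-loaded CHRM1-CHO cells were exposed 5 min at room temperature before stimulation by acetylcholine added at 50nM. Intracellular calcium was read kinetically on FDSS for 3 min.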

[11] = target: Muscarinic acetylcholine receptor M1 (Homo sapiens) (UniProt P11229); assay: Cholinergic receptor muscarinic 1 (CHRM1) small molecule agonists, cell-based qHTS assay (AID 1963589); further: nearly all actives have a fitted effect of over 35% in size
Summary of the method: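 Homogeneous fluorescence calcium flux, agonist mode. Human M1-expressing CHO cells; compound dosed at 15 concentrations, three independent runs; signal sampled every 1 sec.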

[12] = cAMP Responsive Elements (CRE) small molecule agonists, cell-based qHTS assay (AID 1963590)
Summary of the method: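 HEK 293T cells stably bearing CRE-bla were plated at 2,000 cells per well and rested 18 h. Compounds, positive controls or DMSO were added for 3 h at 37 C. LiveBLAzer B/G substrate was then loaded for 2 h at room temperature.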

[13] = cAMP Responsive Elements (CRE) small molecule antagonists, cell-based qHTS assay (AID 1963591; active means well fitted inhibition curve with a large enough effect in the signal ratio in the repeat runs, not every such curve was filed as active; the % refers to the signal ratio)
Summary of the method: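 First, CRE-bla HEK293T cells settled 18 h at 37 C. Next, compound and 0.25 uM final NKH477 were applied for 3 h. Last, LiveBLAzer B/G substrate was loaded for 2 h at room temperature.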

[14] = target: D(2) dopamine receptor (Homo sapiens) (UniProt P14416); assay: Dopamine D2 receptor (DRD2) small molecule agonists, cell-based qHTS assay (AID 1963594); further: nearly all actives have a fitted effect of over 35% in size
Chain of D(2) dopamine receptor (Homo sapiens) (P14416 whole entry, looked up): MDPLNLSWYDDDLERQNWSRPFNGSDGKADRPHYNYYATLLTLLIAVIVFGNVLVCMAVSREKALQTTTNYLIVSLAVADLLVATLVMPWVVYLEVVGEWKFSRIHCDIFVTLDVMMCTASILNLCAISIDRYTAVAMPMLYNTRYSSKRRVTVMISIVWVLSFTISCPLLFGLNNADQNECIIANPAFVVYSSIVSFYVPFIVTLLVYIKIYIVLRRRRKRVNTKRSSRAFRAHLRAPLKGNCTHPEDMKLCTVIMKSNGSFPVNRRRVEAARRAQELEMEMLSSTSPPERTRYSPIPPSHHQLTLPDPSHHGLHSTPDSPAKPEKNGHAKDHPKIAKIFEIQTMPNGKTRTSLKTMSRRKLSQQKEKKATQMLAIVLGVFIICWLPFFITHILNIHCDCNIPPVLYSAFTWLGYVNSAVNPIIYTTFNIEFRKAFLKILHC
Summary of the method: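 HEK293 cells stably expressing DRD2 were cultured 24 h at 37 C, then given Ro20-1724 (0.1 mM final) and compounds for 10 min at room temperature. NKH477 (200nM) was then added for 30 min. cAMP was read by HTRF.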

[15] = target: D(2) dopamine receptor (Homo sapiens) (UniProt P14416); assay: Dopamine D2 receptor (DRD2) small molecule antagonists, cell-based qHTS assay (AID 1963595; active means well fitted inhibition curve with a large enough effect in the signal ratio in the repeat runs, with a control signal flat; the % refers to the signal ratio)
Summary of the method: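 DRD2-HEK293; 0.1 mM Ro20-1724; cpd 10 min RT; NKH477 200 nM + quinpirole 12 nM, 30 min RT; HTRF cAMP (cAMP-d2/anti-cAMP cryptate), 665/620 nm ratio after 1 h.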

[16] = target: Beta-2 adrenergic receptor (Homo sapiens) (UniProt P07550); assay: Adrenergic beta2 receptor (ADRB2) small molecule antagonists, cell-based qHTS assay (AID 1963592); further: nearly all actives have a fitted effect of over 50% in size; further: potency means the concentration at half of the fitted maximal effect; on activity change, negative = inhibition: series mostly up to about 92 µM
Chain of Beta-2 adrenergic receptor (Homo sapiens) (P07550 whole entry, looked up): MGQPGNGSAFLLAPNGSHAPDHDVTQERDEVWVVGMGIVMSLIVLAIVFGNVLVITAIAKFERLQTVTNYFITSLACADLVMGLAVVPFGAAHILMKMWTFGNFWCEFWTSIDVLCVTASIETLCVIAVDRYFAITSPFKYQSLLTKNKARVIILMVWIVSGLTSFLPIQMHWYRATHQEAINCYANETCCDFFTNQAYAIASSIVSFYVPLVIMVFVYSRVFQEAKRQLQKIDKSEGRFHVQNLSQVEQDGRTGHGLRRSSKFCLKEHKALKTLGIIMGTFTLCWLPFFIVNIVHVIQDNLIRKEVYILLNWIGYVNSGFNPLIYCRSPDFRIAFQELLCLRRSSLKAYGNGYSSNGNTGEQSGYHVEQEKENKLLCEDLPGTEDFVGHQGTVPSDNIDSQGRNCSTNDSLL
Summary of the method: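 Assay format: CHO-ADRB2 cells, 18-20hr seeding at 37C/5% CO2, then compound plus 1nM isoproterenol agonist mix for 0.5hr RT. Homogeneous time-resolved fluorescence cAMP detection after 1hr, expressed as 665/615 nm ratio.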

[17] = p53 small molecule agonists, cell-based qHTS assay: qHTS cell viability counter screen (AID 1963581); further: nearly all actives have a fitted effect of over 45% in size
Summary of the method: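 ATP content measured by luminescence in HCT-116 p53RE-bla cells treated 16 h at 37 C, same wells as the reporter screen.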

[18] = target: Beta-2 adrenergic receptor (Homo sapiens) (UniProt P07550); assay: Adrenergic beta2 receptor (ADRB2) small molecule agonists, cell-based qHTS assay (AID 1963593);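 further: CHO cells stably overexpressing human ADRB2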
Summary of the method: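 CHO cells stably over-expressing ADRB2 were plated overnight at 37C, then dosed with compounds plus a stimulation mix containing 100uM IBMX and 25uM Ro-20-1724 for 0.5hr at room temperature. cAMP was measured by HTRF competition, 1hr.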

[19] = p53 small molecule agonists, cell-based qHTS assay (AID 1963582; active means well fitted activation curve with a large enough effect in the signal ratio in the repeat runs, not every such curve was filed as active; the % refers to the signal ratio)
Summary of the method: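 16 h compound exposure (37 C) of p53 response element–bla cells, preceded by 5 h recovery at 37 C/5% CO2; read-out via LiveBLAzer B/G FRET substrate, 2 h RT, fluorescence intensity.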
On the % scale 0 is the no-effect control and ±100 the full control effect.

COc1ccc2c(c1)c1c3n2CCN(C)C3=NCC1
inactive: Potency [1] | Potency [2] | Potency [3] | Potency [4] | Potency [5] | Potency [6] | Potency [7] | Potency [8] | Potency [9] | Potency [10] | Potency [11] | Potency [12] | Potency [13] | Potency [14] | Potency [15]

Nc1ccc(F)cc1
inactive: Potency [1] | Potency [2] | Potency [3] | Potency [4] | Potency [5] | Potency [6] | Potency [7] | Potency [8] | Potency [9] | Potency [10] | Potency [11] | Potency [12] | Potency [13] | Potency [16] | Potency [14]

CC/C=C\CC/C=C/CO
inactive: Potency [1] | Potency [2] | Potency [3] | Potency [4] | Potency [5] | Potency [6] | Potency [7] | Potency [8] | Potency [9] | Potency [10] | Potency [11] | Potency [12] | Potency [13] | Potency [16] | Potency [14] | Potency [15]

CC[C@H]1OC(=O)[C@H](C)[C@@H](O[C@H]2C[C@@](C)(OC)[C@@H](O)[C@H](C)O2)[C@H](C)[C@@H](O[C@@H]2O[C@H](C)C[C@H](N(C)C)[C@H]2O)[C@](C)(O)C[C@@H](C)/C(=N\OCOCCOC)[C@H](C)[C@@H](O)[C@]1(C)O
inactive: Potency [1] | Potency [2] | Potency [3] | Potency [4] | Potency [5] | Potency [6] | Potency [7] | Potency [17] | Potency [12] | Potency [14] | Potency [15]

COc1ccc2cc(S(=O)(=O)N[C@H](CC(=O)N[C@H](Cc3ccc(CN4[C@H](C)CCC[C@@H]4C)cc3)C(=O)N(C)C(C)C)c3ccc4c(c3)OCO4)ccc2c1
inactive: Potency [2] | Potency [3] | Potency [4] | Potency [5] | Potency [7] | Potency [8] | Potency [11] | Potency [18]
active: Potency [1] 41 µM | Potency [6] 43.3 µM | Potency [10] 0.794 µM

NCCCN(CCO)CCO
active: Potency [16] 0.217 µM
inactive: Potency [1] | Potency [2] | Potency [3] | Potency [4] | Potency [5] | Potency [7] | Potency [17] | Potency [8] | Potency [9] | Potency [10] | Potency [11] | Potency [12] | Potency [13] | Potency [18] | Potency [14] | Potency [15]

c1cc2ccc3ccc4ccc5cccc6c(c1)c2c3c4c56
inactive: activity change, negative = cytotoxicity [1] 3.98% [at 3.27 µM] | activity, positive = activation [2] 4.07% [at 3.27 µM] | activity change [3] 0.532% [at 2.04 µM, stronger effect = higher value] | activation [4] 0.0535% [at 2.72 µM] | activation [5] -0.291% [at 2.04 µM] | activity change, negative = cytotoxicity [6] -1.32% [at 2.33 µM] | activity change, negative = cytotoxicity [17] 2.26% [at 2.33 µM] | activation [19] 5.49% [at 2.33 µM] | activity, negative = inhibition [8] 1.93% [at 2.12 µM] | activation [9] 13.2% [at 2.65 µM] | activity, negative = inhibition [10] 5.84% [at 2.17 µM] | activation [11] 0.275% [at 2.72 µM] | activation [12] 6.38% [at 3.27 µM] | activity change, negative = inhibition [13] 7.84% [at 3.27 µM] | activation [14] -0.0755% [at 3.27 µM] | activity change, negative = inhibition [15] -0.594% [at 3.28 µM]
